Reference: the supplement of paper PMC3545927
This is one part of the list. How many sequences the whole screen found active is unknown.

Biological target: furin, P09958
Assay: furin cleavage Z-score vs untreated control; higher = more cleavage, active = 3.5 or more, inactive = 1 or less, 8 variable residues between constant flanks
Summary of the method: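 Peptides 8 residues long, fused to a cDNA oligonucleotide, were fixed to magnetic beads by the N-terminus and exposed to purified furin. The 0.01 ml reactions contained 50 mM HEPES pH 7.5 with CaCl2 and NaCl at 1:10 enzyme:substrate and ran 7.5, 15 or 30 min. For the cleavage Z-score, log counts of sequenced released DNA were compared with furin-free reactions, lowess-adjusted and scaled by median absolute deviation.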

Chain of furin, P09958 (P09958 whole entry): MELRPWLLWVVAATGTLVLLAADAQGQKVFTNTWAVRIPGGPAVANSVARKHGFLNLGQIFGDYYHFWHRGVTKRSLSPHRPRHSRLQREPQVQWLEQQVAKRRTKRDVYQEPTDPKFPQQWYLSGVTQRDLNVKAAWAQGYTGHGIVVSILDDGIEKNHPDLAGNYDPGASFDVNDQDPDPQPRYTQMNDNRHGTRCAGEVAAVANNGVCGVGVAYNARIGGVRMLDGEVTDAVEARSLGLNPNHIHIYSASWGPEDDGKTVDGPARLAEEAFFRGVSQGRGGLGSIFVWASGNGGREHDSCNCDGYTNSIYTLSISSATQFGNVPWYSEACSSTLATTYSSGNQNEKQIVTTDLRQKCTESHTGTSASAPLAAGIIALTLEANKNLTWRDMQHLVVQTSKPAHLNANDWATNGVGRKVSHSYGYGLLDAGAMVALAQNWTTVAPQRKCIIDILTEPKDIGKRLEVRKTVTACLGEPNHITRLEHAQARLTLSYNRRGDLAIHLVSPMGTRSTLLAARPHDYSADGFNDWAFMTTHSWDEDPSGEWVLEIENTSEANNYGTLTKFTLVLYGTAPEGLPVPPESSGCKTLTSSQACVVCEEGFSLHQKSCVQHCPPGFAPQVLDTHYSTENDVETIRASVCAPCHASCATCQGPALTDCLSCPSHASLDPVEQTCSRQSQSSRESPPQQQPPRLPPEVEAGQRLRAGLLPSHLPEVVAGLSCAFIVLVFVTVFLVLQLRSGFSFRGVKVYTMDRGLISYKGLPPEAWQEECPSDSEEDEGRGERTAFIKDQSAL

For CAVVCCSCSYAGNASASA [HC2060], the “furin cleavage Z-score” value (7.5 min) was -1.87 (inactive), the “furin cleavage Z-score” value (15 min) was -2.14 (inactive) and the “furin cleavage Z-score” value (30 min) was -0.914 (inactive).

With CAVNCCSMSYAGNASASA [HC2021] the “furin cleavage Z-score” value (7.5 min) was 0.193 (inactive), the “furin cleavage Z-score” value (15 min) was 1.19 and the “furin cleavage Z-score” value (30 min) was -0.734 (inactive).

In the case of CAMEYCSQHLAGNASASA [HC1709], the “furin cleavage Z-score” value (7.5 min) is reported as 1.22, the “furin cleavage Z-score” value (15 min) is reported as 0.203 (inactive) and the “furin cleavage Z-score” value (30 min) is reported as 0.301 (inactive).

For CAVVGTTDRSAGNASASA [HC418], the “furin cleavage Z-score” value (7.5 min) was 0.937 (inactive), the “furin cleavage Z-score” value (15 min) was 1.04 and the “furin cleavage Z-score” value (30 min) was 0.404 (inactive).

With CAAVGRRVRSAGNASASA [FS-12] the “furin cleavage Z-score” value (7.5 min) was 9.92 (active), the “furin cleavage Z-score” value (15 min) was 9.75 (active) and the “furin cleavage Z-score” value (30 min) was 7.92 (active).

CASEARMVRSAGNASASA [FS-1079] was tested, and the “furin cleavage Z-score” value (7.5 min) was 1.59, the “furin cleavage Z-score” value (15 min) was 3.05 and the “furin cleavage Z-score” value (30 min) was 3.76 (active).

CANIVDVQYLAGNASASA [HC508] was tested, and the “furin cleavage Z-score” value (7.5 min) was -0.996 (inactive), the “furin cleavage Z-score” value (15 min) was -0.739 (inactive) and the “furin cleavage Z-score” value (30 min) was -1.04 (inactive).

With CAVWARPDYNAGNASASA [HC1304] the “furin cleavage Z-score” value (7.5 min) was 0.568 (inactive), the “furin cleavage Z-score” value (15 min) was -0.706 (inactive) and the “furin cleavage Z-score” value (30 min) was -1.06 (inactive).

For CASTAAQTFLAGNASASA [HC692], the “furin cleavage Z-score” value (7.5 min) was -0.854 (inactive), the “furin cleavage Z-score” value (15 min) was -1.17 (inactive) and the “furin cleavage Z-score” value (30 min) was 0.0229 (inactive).

In the case of CAREKKDVLAAGNASASA [FS-2484], the “furin cleavage Z-score” value (7.5 min) is reported as 0.263 (inactive), the “furin cleavage Z-score” value (15 min) is reported as 0.353 (inactive) and the “furin cleavage Z-score” value (30 min) is reported as 1.5.

For CAREKRDSVCAGNASASA [FS-1851], the “furin cleavage Z-score” value (7.5 min) was 1.11, the “furin cleavage Z-score” value (15 min) was -0.614 (inactive) and the “furin cleavage Z-score” value (30 min) was 2.31.

For CAREKRQAKHAGNASASA [FS-2255], the “furin cleavage Z-score” value (7.5 min) was 8.15 (active), the “furin cleavage Z-score” value (15 min) was 10.9 (active) and the “furin cleavage Z-score” value (30 min) was 9.4 (active).

In the case of CAREKRDVQPAGNASASA [FS-1693], the “furin cleavage Z-score” value (7.5 min) is reported as 10.8 (active), the “furin cleavage Z-score” value (15 min) is reported as 12.3 (active) and the “furin cleavage Z-score” value (30 min) is reported as 8.99 (active).

For CAREKRHRKKAGNASASA [FS-2007], the “furin cleavage Z-score” value (7.5 min) was -1.19 (inactive), the “furin cleavage Z-score” value (15 min) was -0.208 (inactive) and the “furin cleavage Z-score” value (30 min) was -0.665 (inactive).

CAPTYSWGENAGNASASA [HC423] was tested, and the “furin cleavage Z-score” value (7.5 min) was 0.499 (inactive), the “furin cleavage Z-score” value (15 min) was -1.13 (inactive) and the “furin cleavage Z-score” value (30 min) was 0.237 (inactive).

In the case of CAYSWGENDTAGNASASA [HC424], the “furin cleavage Z-score” value (7.5 min) is reported as -0.162 (inactive), the “furin cleavage Z-score” value (15 min) is reported as -1.61 (inactive) and the “furin cleavage Z-score” value (30 min) is reported as 0.0496 (inactive).

In the case of CALQGREQLTAGNASASA [FS-1882], the “furin cleavage Z-score” value (7.5 min) is reported as 0.515 (inactive), the “furin cleavage Z-score” value (15 min) is reported as -3.14 (inactive) and the “furin cleavage Z-score” value (30 min) is reported as -0.352 (inactive).

With CALTTSCGNTAGNASASA [HC1513] the “furin cleavage Z-score” value (7.5 min) was 0.0451 (inactive), the “furin cleavage Z-score” value (15 min) was -1.21 (inactive) and the “furin cleavage Z-score” value (30 min) was -0.123 (inactive).

In the case of CALQRRWKRTAGNASASA [FS-685], the “furin cleavage Z-score” value (7.5 min) is reported as 12.5 (active), the “furin cleavage Z-score” value (15 min) is reported as 11.8 (active) and the “furin cleavage Z-score” value (30 min) is reported as 10 (active).

With CAGQARWKRPAGNASASA [FS-656] the “furin cleavage Z-score” value (7.5 min) was 0.0361 (inactive), the “furin cleavage Z-score” value (15 min) was 0.0218 (inactive) and the “furin cleavage Z-score” value (30 min) was -0.505 (inactive).

With CAYSQRWKRTAGNASASA [FS-904] the “furin cleavage Z-score” value (7.5 min) was 8.92 (active), the “furin cleavage Z-score” value (15 min) was 9.32 (active) and the “furin cleavage Z-score” value (30 min) was 7.56 (active).

With CALTYRAKRTAGNASASA [FS-1033] the “furin cleavage Z-score” value (7.5 min) was 10.2 (active), the “furin cleavage Z-score” value (15 min) was 12 (active) and the “furin cleavage Z-score” value (30 min) was 9.3 (active).

For CALTDPSHITAGNASASA [HC1248], the “furin cleavage Z-score” value (7.5 min) was -1.48 (inactive), the “furin cleavage Z-score” value (15 min) was 0.964 (inactive) and the “furin cleavage Z-score” value (30 min) was -1.35 (inactive).

In the case of CAGIVPAKSVAGNASASA [HC408], the “furin cleavage Z-score” value (7.5 min) is reported as -0.985 (inactive), the “furin cleavage Z-score” value (15 min) is reported as 0.152 (inactive) and the “furin cleavage Z-score” value (30 min) is reported as 0.898 (inactive).

CARWRRVAVGAGNASASA [FS-2846] was tested, and the “furin cleavage Z-score” value (7.5 min) was 0.992 (inactive), the “furin cleavage Z-score” value (15 min) was 1.04 and the “furin cleavage Z-score” value (30 min) was 3.3.

For CASTPCSATLAGNASASA [HC2558], the “furin cleavage Z-score” value (7.5 min) was 0.0385 (inactive), the “furin cleavage Z-score” value (15 min) was -0.233 (inactive) and the “furin cleavage Z-score” value (30 min) was -0.615 (inactive).

For CARWRRSAPGAGNASASA [FS-2111], the “furin cleavage Z-score” value (7.5 min) was 8.14 (active), the “furin cleavage Z-score” value (15 min) was 8.62 (active) and the “furin cleavage Z-score” value (30 min) was 5.76 (active).

With CASTPCSAILAGNASASA [HC2544] the “furin cleavage Z-score” value (7.5 min) was 1.05, the “furin cleavage Z-score” value (15 min) was 1.22 and the “furin cleavage Z-score” value (30 min) was 0.242 (inactive).

For CARWRRHQEGAGNASASA [FS-3132], the “furin cleavage Z-score” value (7.5 min) was 0.592 (inactive), the “furin cleavage Z-score” value (15 min) was 1.08 and the “furin cleavage Z-score” value (30 min) was 1.98.

In the case of CARWRRSDILAGNASASA [FS-3133], the “furin cleavage Z-score” value (7.5 min) is reported as 1.69, the “furin cleavage Z-score” value (15 min) is reported as 5.44 (active) and the “furin cleavage Z-score” value (30 min) is reported as 6.95 (active).

CALYVGDLCGAGNASASA [HC298] was tested, and the “furin cleavage Z-score” value (7.5 min) was -1.6 (inactive), the “furin cleavage Z-score” value (15 min) was -0.331 (inactive) and the “furin cleavage Z-score” value (30 min) was -1.76 (inactive).

In the case of CAMNSTGFTKAGNASASA [HC438], the “furin cleavage Z-score” value (7.5 min) is reported as 0.142 (inactive), the “furin cleavage Z-score” value (15 min) is reported as -0.334 (inactive) and the “furin cleavage Z-score” value (30 min) is reported as 0.353 (inactive).

With CAALAELATRAGNASASA [HC1332] the “furin cleavage Z-score” value (7.5 min) was -0.307 (inactive), the “furin cleavage Z-score” value (15 min) was -0.0975 (inactive) and the “furin cleavage Z-score” value (30 min) was -0.283 (inactive).

With CARQRRDLLNAGNASASA [FS-2173] the “furin cleavage Z-score” value (7.5 min) was 6.3 (active), the “furin cleavage Z-score” value (15 min) was 11.7 (active) and the “furin cleavage Z-score” value (30 min) was 11.3 (active).

For CARQRRGEERAGNASASA [FS-2761], the “furin cleavage Z-score” value (7.5 min) was 2.18, the “furin cleavage Z-score” value (15 min) was 0.285 (inactive) and the “furin cleavage Z-score” value (30 min) was 0.208 (inactive).

With CARQRRALERAGNASASA [FS-2510] the “furin cleavage Z-score” value (7.5 min) was 7.27 (active), the “furin cleavage Z-score” value (15 min) was 9.89 (active) and the “furin cleavage Z-score” value (30 min) was 9.73 (active).

In the case of CARQRRALEKAGNASASA [FS-1769], the “furin cleavage Z-score” value (7.5 min) is reported as 5.5 (active), the “furin cleavage Z-score” value (15 min) is reported as 5.75 (active) and the “furin cleavage Z-score” value (30 min) is reported as 6.8 (active).

CARQKKAAEKAGNASASA [FS-2584] was tested, and the “furin cleavage Z-score” value (7.5 min) was -1.07 (inactive), the “furin cleavage Z-score” value (15 min) was -0.974 (inactive) and the “furin cleavage Z-score” value (30 min) was 1.2.

For CARQVRYLEKAGNASASA [FS-2175], the “furin cleavage Z-score” value (7.5 min) was 0.662 (inactive), the “furin cleavage Z-score” value (15 min) was 1.05 and the “furin cleavage Z-score” value (30 min) was 1.72.

In the case of CAEVPCHGPSAGNASASA [HC2376], the “furin cleavage Z-score” value (7.5 min) is reported as -0.0304 (inactive), the “furin cleavage Z-score” value (15 min) is reported as 0.46 (inactive) and the “furin cleavage Z-score” value (30 min) is reported as -1.34 (inactive).

CALSVEEACSAGNASASA [HC1412] was tested, and the “furin cleavage Z-score” value (7.5 min) was -1.32 (inactive), the “furin cleavage Z-score” value (15 min) was 0.888 (inactive) and the “furin cleavage Z-score” value (30 min) was -0.38 (inactive).

In the case of CATNNRKIRVAGNASASA [FS-1495], the “furin cleavage Z-score” value (7.5 min) is reported as 2.37, the “furin cleavage Z-score” value (15 min) is reported as 4.37 (active) and the “furin cleavage Z-score” value (30 min) is reported as 4.34 (active).

For CADIARARRVAGNASASA [FS-121], the “furin cleavage Z-score” value (7.5 min) was -0.464 (inactive), the “furin cleavage Z-score” value (15 min) was -0.299 (inactive) and the “furin cleavage Z-score” value (30 min) was 0.591 (inactive).

CAISRRQRRVAGNASASA [FS-36] was tested, and the “furin cleavage Z-score” value (7.5 min) was 5.61 (active), the “furin cleavage Z-score” value (15 min) was 5.68 (active) and the “furin cleavage Z-score” value (30 min) was 6.35 (active).

CASHRRQRRVAGNASASA [FS-499] was tested, and the “furin cleavage Z-score” value (7.5 min) was 7.8 (active), the “furin cleavage Z-score” value (15 min) was 8.25 (active) and the “furin cleavage Z-score” value (30 min) was 6.5 (active).

For CARHRRPRRVAGNASASA [FS-1258], the “furin cleavage Z-score” value (7.5 min) was 3.43, the “furin cleavage Z-score” value (15 min) was 4.61 (active) and the “furin cleavage Z-score” value (30 min) was 4.95 (active).

In the case of CAKNQRKIRIAGNASASA [FS-677], the “furin cleavage Z-score” value (7.5 min) is reported as -0.0796 (inactive), the “furin cleavage Z-score” value (15 min) is reported as 0.212 (inactive) and the “furin cleavage Z-score” value (30 min) is reported as 1.01.

For CAQRHRQGRVAGNASASA [FS-849], the “furin cleavage Z-score” value (7.5 min) was -0.109 (inactive), the “furin cleavage Z-score” value (15 min) was 1.55 and the “furin cleavage Z-score” value (30 min) was 0.481 (inactive).
